Assay outcomes deposited in PubChem BioAssay by National Center for Advancing Translational Sciences (NCATS).
In the library only some 12% were active in any assay of this set; here they are far more common.
JMJD2A Tudor: inhibitors of human JMJD2A Tudor domain | 390,000 compounds, 4.4% hits | Potency, µM (series often up to 114 µM), without a hit: at the top dose activity change, negative = inhibition, usual class: inhibitors | AlphaScreen JMJD2A-Tudor / H3K4me3 peptide binding | O75164; also: % is scaled to controls: 0 for no effect and ±100 for the full control effect; nearly all actives have a fitted effect of over 50% in size
HP1b binding inh: blocks HP1-beta chromodomain binding to methylated histone tails. P83916. AlphaScreen HP1-beta / biotin-H3K9me3 peptide binding. Potency, µM (series often up to 114 µM), for the others: top-dose activity change, negative = inhibition, hits mostly inhibitors. 390,000 compounds, 0.56% hits; also: nearly all actives have a fitted effect of over 70% in size
Target sequence (P83916 whole entry, looked up): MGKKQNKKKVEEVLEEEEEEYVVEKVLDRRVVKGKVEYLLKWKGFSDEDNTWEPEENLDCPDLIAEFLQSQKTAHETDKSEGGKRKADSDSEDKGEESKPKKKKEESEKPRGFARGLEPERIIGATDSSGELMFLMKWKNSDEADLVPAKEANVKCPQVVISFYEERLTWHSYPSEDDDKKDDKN
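HP1-beta protein (50 nM final) preincubated 30 min at room temperature with biotinylated H3(1-18)K9me3 peptide (50 nM) in PBS pH 7.4, 0.01% Tween-20, then compound added for 30 min. AlphaScreen streptavidin donor/nickel chelate acceptor beads (10 ug/mL final), 30 min dark, luminescence read.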
L3MBTL1 block: L3MBTL1 (human) inhibition; Q9Y468; AlphaScreen L3MBTL1–H3K9me1 peptide binding; Potency, µM (doses to about 57.1 µM), for inactives: at the top dose activity, negative = inhibition, most hits filed as inhibitors; 230,000 compounds, 0.66% hits; also: % is scaled to controls: 0 for no effect and ±100 for the full control effect; nearly all actives have a fitted effect of over 60% in size
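First, the protein-peptide complex forms for 30 min at room temperature (L3MBTL1 50 nM, biotinylated H3K9me1 peptide 75 nM). Next, compounds are pin-transferred and incubated 30 min. Finally, AlphaScreen beads are added and read after 30 min.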
BAZ2B block: inhibitors of human BAZ2B bromodomain; Q9UIF8; AlphaScreen BAZ2B-H3K14Ac peptide displacement; Potency, µM (highest dose often 114 µM), for inactives: at the highest dose activity change, negative = inhibition, hits mostly inhibitors; 360,000 compounds, 4.4% hits; AID 504333; also: % is scaled to controls: 0 for no effect and ±100 for the full control effect; nearly all actives have a fitted effect of over 60% in size
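Complex of BAZ2B and biotin-H3K14Ac (50 nM apiece) forms over 30 min at RT, then faces library compounds up to 110 uM for another 30 min; AlphaScreen beads added, 20 min dark incubation, luminescence read.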
G9a inh: G9a (human) methyltransferase inhibition | G9a H3K9 monomethylation, AlphaScreen, 2 h | Potency, µM (doses to about 102 µM), for inactives: at the highest dose activity, negative = inhibition, usual class: inhibitors | AID 504332 | Q96KQ7 | 350,000 compounds, 8.8% hits; also: % is scaled to controls: 0 for no effect and ±100 for the full control effect; nearly all actives have a fitted effect of over 75% in size
Target sequence (Q96KQ7 913-1193 limits assumed): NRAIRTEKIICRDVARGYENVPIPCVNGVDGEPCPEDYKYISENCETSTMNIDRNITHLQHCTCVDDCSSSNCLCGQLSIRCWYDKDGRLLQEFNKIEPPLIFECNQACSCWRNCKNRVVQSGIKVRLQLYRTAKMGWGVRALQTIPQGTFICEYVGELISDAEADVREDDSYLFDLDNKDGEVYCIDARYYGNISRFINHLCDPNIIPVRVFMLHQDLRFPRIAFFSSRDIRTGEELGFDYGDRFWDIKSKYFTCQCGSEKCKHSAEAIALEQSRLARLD
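Enzyme 20 nM + cpd, 15 min RT; add b-H3K9 pep 500 nM / SAM 20 uM; 2 h RT; anti-H3K9me1 Ab 0.5 ug/mL + SA donor / anti-rabbit acceptor beads 20 ug/mL each, 10 min; AlphaScreen read.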
Sfp inh: Sfp phosphopantetheinyl transferase inhibition. Q9F4F7. Biochemical Sfp PPTase activity, qHTS. Potency, µM, inactives show largest response in the series, negative = inhibition, hits mostly inhibitors. 310,000 compounds, 3.5% hits;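 also: the enzyme is Sfp with the accession as filed and its product quenches rhodamine fluorescence; 0% = enzyme reaction without inhibitor and -100% = no enzyme wells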
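With Hepes-Na pH 7.6 buffer containing 10 mM MgCl2, Sfp (15 nM) modified BHQ-2-YbbR (12.5 uM) using rhodamine-CoA (5 uM). Two reads 30 minutes apart at 525/598 nm yielded each well's rate.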
* marks the source's active call; other numbers are inactive results; ? = inconclusive; . = no result given; [ ] = dose if it differs, or a comment. Calls follow the shape of the dose curve; as a rule, active = well fitted curve in the direction sought with a large enough effect; inconclusive = small, poorly fitted or top-dose-only effect, or another doubt; inactive = no such curve, though single readings can be large; an effect the other way counts as inactive or inconclusive. Potency is read from the fitted curve at half-maximal effect.

SMILES	JMJD2A Tudor	HP1b binding inh	L3MBTL1 block	BAZ2B block	G9a inh	Sfp inh
CC(=O)n1c2ccccc2c2nc(NC(C)C)sc21	50µM*	?	-8%	50µM*	?	?
CCOc1ccc(CN(C(=O)c2cc(=O)c3cc(Cl)ccc3o2)C2CCS(=O)(=O)C2)cc1 (configuration not stated)	-12%	51%	.	15%	5%[59 µM]	.
CC(=NNC(=S)N1CC2CCC(CC2)C1)c1cccc(C)n1	22µM*	?	.	.	.	.
O=C(CNCc1ccc(Cl)cc1)NCc1ccco1	79µM*	?	-3%	50µM*	5.6µM*	-16%
COc1ccccc1NC(=O)CSCc1cc(=O)n2c(C)csc2n1	-11%	42%	.	-24%	5%	10%
COc1ccc(-c2nc(CS(=O)CC(=O)NC3CCCCC3)c(C)o2)cc1OC (configuration not stated)	-5%	39%	.	-15%	?	-3%
CCOC(=O)c1c(C)[nH]c(C)c1S(=O)(=O)NCc1cc(C)ccc1C	?	17%	.	50µM*	?	3%
CC(=O)c1cccc(NC(=S)NCCC2=CCCCC2)c1	-9%	2%	14%	-3%	11%[59 µM]	9%
Cc1cc(C)n(C(C)CC(=O)Nc2ccc(C)c(F)c2)n1 (configuration not stated)	-27%	-14%	.	?	9%[59 µM]	.
CC(C)C(=O)OCC(=O)Nc1ccc(N=Nc2ccccc2)cc1	35µM*	?	?	40µM*	45µM*	-5%
CCC1CCCCN1CCCNC(=O)c1c(O)nc2ccccn2c1=O (configuration not stated)	-9%	23%	.	-17%	79µM*	5%
O=S1(=O)CCC(NC(=S)N2CCCCC2)C1 (configuration not stated)	-11%	25%	9%	9%	11%[59 µM]	9%
CCc1ccc(NC(=O)Cn2c(=O)c3cc(Cl)ccc3n3nncc23)cc1	-23%	42%	.	1%	46%[59 µM]	.
O=C(Nc1ccc(N2CCOCC2)c(S(=O)(=O)Nc2ccc(Cl)cc2)c1)c1ccc(=O)[nH]n1	?	-6%	?	.	.	.
O=C(O/N=C\c1ccc(N2CCCCC2)c([N+](=O)[O-])c1)c1ccc(Cl)cc1Cl	?	?	-23%	?	40µM*	12%
O=C(c1ccc([N+](=O)[O-])cc1)N1CCN(C(=O)c2ccco2)CC1	-22%	-7%	0%	-23%	4%	14%
COc1ccc(N(C)C(=O)Cn2cc(S(=O)(=O)N3CCN(c4ccccc4F)CC3)c3ccccc3c2=O)c(OC)c1	-20%	21%	.	-14%	-33%[59 µM]	.
O=C(O)c1cccc2cccc(-c3c4ccc(=O)c(O)c-4oc4c(O)c(O)ccc34)c12	0.79µM*	?	.	.	.	.
CN(c1ccc([N+](=O)[O-])cc1/C=N/NC(=O)COc1ccccc1)C1CCCCC1	-7%	35%	-5%	-12%	-11%[59 µM]	13%
CC1CCc2c(sc(NC(=O)CCC(=O)O)c2C(=O)NC2CC2)C1 (configuration not stated)	?	?	.	-36%	8.9µM*	8.9µM*
COc1cc(OC)cc(C(=O)NC(=S)Nc2ccc(N3CCCC3)cc2)c1	?	?	-26%	?	10µM*	?
C/C(=N\NS(=O)(=O)c1ccc(Cl)c([N+](=O)[O-])c1)c1cc2ccccc2o1	?	-9%	.	?	?	-2%
CC(=O)Nc1ccc(C)cc1-c1nc2ccccc2n(CC(=O)Nc2cc(Cl)ccc2C)c1=O	-19%	7%	.	?	-24%[59 µM]	.
O=c1cc(-c2ccc3c(c2)OCO3)oc2ccccc12	2%	17%	3%	-2%	-31%	5%
CC1Cc2ccccc2N1Cc1nc2scc(-c3cccs3)c2c(=O)[nH]1 (configuration not stated)	-15%	22%	-1%	-32%	45µM*	7%
SMILES	JMJD2A Tudor	HP1b binding inh	L3MBTL1 block	BAZ2B block	G9a inh	Sfp inh
O=S(=O)(c1ccc(-c2n[nH]c(=S)o2)cc1)N1CCCCC1	-17%	?	.	?	11µM*	-44%
COc1ccc(-c2cc3ccccc3[nH]2)cc1	7.1µM*	?	0%	-21%	.	5%
Cc1cccc(CN(C(=S)Nc2c(C)cccc2C)c2cccnc2)c1	-16%	23%	10%	79µM*	?	1%
CCCN(CCC)S(=O)(=O)c1cc(Br)cc2c1N(C(=O)CC)CC2	12%[57.1 µM]	60%	-5%	13%	50µM*	-12%
Nc1nc(CN2CCc3ccccc3C2)nc(Nc2ccccc2)n1	79µM*	3%	0%[11.4 µM]	50µM*	?	-1%
COc1cc(/C=N/Nc2ccc([N+](=O)[O-])cn2)cc(OC)c1O	-23%	82%	.	-28%	8.9µM*	-7%
O=C(Nn1c(O)c(C=C2N=c3ccccc3=N2)sc1=S)c1ccccc1	-34%	0%	.	-29%	1.4µM*	-15%
COc1cc(NC(=S)N2CCN(CCO)CC2)cc(OC)c1	-15%	48%	-6%	4%	-3%	-3%
CCOC(=O)c1sc2cccc(F)c2c1S(=O)(=O)N1CCN(c2cccc(Cl)c2)CC1	-24%	7%	.	?	8.9µM*	.
CC1(c2ccc([N+](=O)[O-])cc2)Nc2ccccc2S1 (configuration not stated)	40µM*	?	.	13µM*	28µM*	50µM*
CCCN1CNc2c(c(=O)[nH]c(=S)n2CCc2c(OC)cccc2OC)C1	-17%	22%	.	.	.	.
O=C(CSc1nc2c([nH]c3ccccc32)c(=O)n1-c1ccc(F)cc1)N1CCCCCC1	-12%	5%[57 µM]	.	-1%	9%[59 µM]	.
CCCCCn1c(=O)[nH]c2cc(C(=O)NCc3ccc(F)cc3)ccc2c1=O	-2%	20%	.	2%	7%[59 µM]	.
O=C1CCCC2=C1C(c1ccco1)Nc1ccc3ccccc3c12 (configuration not stated)	40µM*	50µM*	3.2µM*	13µM*	16µM*	45µM*
COc1ccc(NC(=O)C2CCN(S(=O)(=O)c3ccc4c(c3)CCCC(=O)N4)CC2)cc1OC	-2%	34%	.	7%[57.1 µM]	1%[59 µM]	.
Cn1c(=O)[nH]c(=O)c2c1nc(SCCO)n2Cc1ccccc1Cl	?	-10%	9%	-2%	45µM*	-16%
COc1ccc(N2C(=O)CC(Sc3nnc(-c4ccccc4F)n3C)C2=O)cc1 (configuration not stated)	-22%	-13%	.	-9%	11µM*	1%
COC(=O)C1=C(C)NC(=O)/C1=C\c1cc(C)n(-c2ccccc2F)c1C	-33%	-10%	-10%	45µM*	.	-13%
O=C(COC(=O)c1cccnc1Cl)c1ccc(Cl)s1	-5%	29%	5%	.	.	.
COc1ccc(N=Nc2nc3ccc(Br)cc3n2C)cc1	?	?	-2%	63µM*	6.3µM*	16%
COc1ccc(-c2cn3nc(N4CCCC(C(=O)Nc5cccc(OC)c5)C4)sc3n2)cc1 (configuration not stated)	-24%	12%	.	-7%	?	.
Nc1ccn(C2OC(CO)C(O)C2O)c(=O)n1 (configuration not stated)	.	.	.	.	.	10%
Cc1cc(C)c(NC(=O)C(C)Sc2nnc(-c3ccco3)n2-c2ccccc2)c(C)c1 (configuration not stated)	.	.	3%	-11%	-9%	13%
Cc1cccc(NNC(=O)C(=O)NNc2cccc(C)c2)c1	1%	31%	-1%	-12%	?	-13%
